PMC4336329 (PLoS ONE, 2015)
The whole screen tested about 310,000 compounds, of which about 14,000 (4.5%) showed an effect of 50% or more. The effect is printed as a negative number. What follows is part of a selection rich in strong results, with near analogues and random picks from the rest.

Each compound was assayed against human ether-à-go-go-related gene (hERG) potassium channel (human, UniProt Q12809) (assay: primary screen, population patch clamp on CHO cells stably expressing hERG; higher = less effect of the substance).
Chain of human ether-à-go-go-related gene (hERG) potassium channel (Q12809 whole entry, looked up): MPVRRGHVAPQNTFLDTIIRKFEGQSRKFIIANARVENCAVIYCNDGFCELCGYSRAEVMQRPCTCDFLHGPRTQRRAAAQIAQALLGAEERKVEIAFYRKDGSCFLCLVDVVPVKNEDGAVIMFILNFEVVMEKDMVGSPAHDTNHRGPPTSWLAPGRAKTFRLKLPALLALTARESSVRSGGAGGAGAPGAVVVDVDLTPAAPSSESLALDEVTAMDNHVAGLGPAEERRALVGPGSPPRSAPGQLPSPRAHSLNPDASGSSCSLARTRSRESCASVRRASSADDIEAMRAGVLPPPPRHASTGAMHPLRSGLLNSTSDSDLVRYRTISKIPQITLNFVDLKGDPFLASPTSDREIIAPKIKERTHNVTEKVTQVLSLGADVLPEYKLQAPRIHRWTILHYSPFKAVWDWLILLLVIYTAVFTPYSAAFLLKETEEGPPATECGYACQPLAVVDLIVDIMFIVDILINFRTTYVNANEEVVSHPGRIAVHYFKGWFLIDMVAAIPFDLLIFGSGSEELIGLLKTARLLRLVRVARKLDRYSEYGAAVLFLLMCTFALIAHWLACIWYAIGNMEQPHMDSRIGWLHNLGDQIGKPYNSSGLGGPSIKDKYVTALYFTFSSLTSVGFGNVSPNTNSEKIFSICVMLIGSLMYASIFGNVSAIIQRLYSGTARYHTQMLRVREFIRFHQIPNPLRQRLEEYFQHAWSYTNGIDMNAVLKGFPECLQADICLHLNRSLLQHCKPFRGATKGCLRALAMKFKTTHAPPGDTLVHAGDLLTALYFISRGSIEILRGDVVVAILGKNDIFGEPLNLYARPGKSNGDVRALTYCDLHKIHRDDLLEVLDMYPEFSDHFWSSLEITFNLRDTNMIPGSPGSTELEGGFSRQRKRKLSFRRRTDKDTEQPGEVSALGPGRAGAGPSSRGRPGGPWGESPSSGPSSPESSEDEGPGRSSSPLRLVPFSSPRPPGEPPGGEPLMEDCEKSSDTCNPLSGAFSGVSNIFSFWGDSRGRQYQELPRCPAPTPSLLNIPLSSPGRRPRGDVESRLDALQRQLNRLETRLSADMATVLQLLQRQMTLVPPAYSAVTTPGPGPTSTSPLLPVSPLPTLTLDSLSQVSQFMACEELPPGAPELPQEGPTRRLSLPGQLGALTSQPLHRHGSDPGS
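Also: peak tail current of the secondary pulse compared with the same well before compound.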

Point of comparison: `COc1ccc(NC(=O)c2cccs2)c([N+](=O)[O-])c1`, “hERG current change (%, negative = inhibition) at 10uM” value -3.28%. Against it:
- O=C(CC1C(=O)NCCN1Cc1cccc(C(F)(F)F)c1)NCCc1cnccn1 (stereo not drawn) — higher, 7.22%
- O=C(COC(=O)c1cc(Cl)ccc1O)NC(=O)NCc1ccccc1 — higher, 4.6%
- COC(=O)C(CSCc1ccccc1)NC(=O)CSc1nc(C)cc(=O)[nH]1 (stereo not drawn) — higher, 18.4%
- CN(c1ccccc1)S(=O)(=O)c1ccc(C(=O)NCCc2ccc(F)cc2)cc1 — lower, -21.1%
- CC(=O)Nc1ccc(/C(C)=N/NC(=O)c2ccc(CN3CCOCC3)cc2)cc1 — higher, 25.2%
- Br.CC1CCCC(C)N1Cc1cn2ccccc2n1 (stereo not drawn) — higher, 7.29%
- Cc1nn(CC(=O)Nc2ccccn2)c(C)c1Br — higher, 15.3%
- Nc1ccc2ncccc2c1N — higher, 6.47%
- CSc1ccc(CCNS(=O)(=O)c2c(C)[nH]c(C)c2C(=O)N2CCCCC2)cc1 — lower, -15.2%
- COc1ccc(CCNC(=O)c2cc(=O)n(C)c(=O)n2C)cc1OC — higher, -0.242%
- Cc1ccc(-n2c(SCC(=O)OC(C)C)nnc2-c2ccco2)cc1 — lower, -37.7%
- Cc1cccc(C(=O)Oc2ccccc2/C=N/NC(=O)c2ccc(NC(=O)C(C)(C)C)cc2)c1 — lower, -4.88%
- CN1C=CC2=C(C#N)C(N)C(C#N)(C#N)[C@H](c3ccccc3)[C@H]2C1 (stereo partly drawn) — lower, -4.67%
- Cc1ccc(-n2nnnc2SCC(=O)N2CCN(C(=O)c3ccco3)CC2)c(C)c1 — lower, -76%
- Cc1ccc(-n2nnnc2SCC(=O)NNC(=O)c2ccco2)c(C)c1 — lower, -4.35%
- O=C(CSc1nnnn1-c1ccccc1)N1CCN(C(=O)c2ccco2)CC1 — lower, -49.4%
- COc1ccccc1NC(=O)c1cnc(SC)nc1 — higher, 19.2%
- O=C(O)C(=O)O.O=S(=O)(c1ccc(Cl)cc1)N1CCC(N2CCOCC2)CC1 — lower, -11.5%
- Cn1ncc2c(Nc3ccc(O)cc3)nc(Cl)nc21 — higher, 5.53%
- COc1ccc(NCc2nnc(SCCN3CCCCC3)n2-c2ccc(C)cc2)cc1 — lower, -66.7%
- Cc1ccccc1OCc1nnc(SCC(=O)O)n1-c1ccccc1 — higher, 14.4%
- COc1ccc(C(=O)CSc2nnc(CN3CCCC3)n2-c2ccc(F)cc2)c(OC)c1 — lower, -23%
- COc1ccc(C(=O)CSc2nnc(CN3CCCCC3)n2-c2ccc(F)cc2)cc1OC — higher, 6.33%
- Cc1ccccc1OCc1nnc(SCC(=O)O)n1-c1cccc(Cl)c1 — higher, 5.63%
- COc1ccc(C(=O)CSc2nnc(CN3CCCCC3)n2-c2ccc(F)cc2)cc1 — lower, -57.7%
- Cc1ccccc1OCc1nnc(SCCN2CCCC2)n1-c1ccccc1.Cl — lower, -65.3%
- COc1ccc(-n2c(CNc3ccc(C)cc3)nnc2SCc2ccccc2)cc1 — lower, -7.09%
- Cn1c(CNc2ccc(Cl)cc2)nnc1SCCN1CCCCC1 — lower, -46.4%
- O=C(CCN1CCOCC1)Nc1c(-c2ccccc2)c2cc(Br)ccc2[nH]c1=O — lower, -11.9%
- CC(=O)Nc1ccc(C(=O)Nc2cccc(S(=O)(=O)NC3=NCCC3)c2)cc1 — higher, 4.95%
- CC(C)(O)C#Cc1ccc(CN2CCN(Cc3ccccc3)C(CCO)C2)s1 (stereo not drawn) — higher, 4.64%
- CCOc1cc(C)c(S(=O)(=O)Nc2ccc3cn[nH]c3c2)cc1C — higher, 25.2%
- N#CC1(NC(=O)CSc2nnc(Nc3ccccc3F)s2)CCCC1 — higher, 0.45%
- COc1cc(OC)cc(C(=O)OCC(=O)NCCCc2ccccc2)c1 — higher, 12.2%
- C=CCN1C(=O)N/C(=C/c2ccc(C)o2)C1=O — higher, 9.15%
- COC(=O)c1ccc(C2c3[nH]c4ccccc4c3C[C@H]3C(=O)N(C4CCN(Cc5ccccc5)CC4)CC(=O)N23)cc1 (stereo partly drawn) — lower, -10%
- CSCC[C@H](NC(=O)C1=NN(c2c(F)c(F)cc(F)c2F)C(=O)CC1)c1nc2ccccc2[nH]1 — lower, -13.3%
- CC(=O)Nc1ccccc1NC(=O)C/C(C)=N/NC(=O)c1ccncc1 — higher, 19.6%
- COc1ccc(NC(=O)C/C(C)=N/NC(=O)COc2ccc(OC)cc2)cc1 — lower, -18.8%
- COc1ccc(-c2nnc(NC(=O)C3CCCN3S(=O)(=O)c3cccs3)o2)cc1 (stereo not drawn) — lower, -3.47%
- COc1ccc([N+](=O)[O-])cc1NC(=O)C1CCCN1S(=O)(=O)c1cccs1 (stereo not drawn) — lower, -18.1%
- CCC(=O)N/N=C(\C)CC(=O)Nc1cccc([N+](=O)[O-])c1 — higher, 9.57%
- COc1ccc(NC(=O)C2CCCN2S(=O)(=O)c2cccs2)c([N+](=O)[O-])c1 (stereo not drawn) — lower, -68.3%
- COc1ccc(OCC(=O)N/N=C(\C)CC(=O)Nc2cccc([N+](=O)[O-])c2)cc1 — lower, -53.8%
- COc1cc(NC(=O)C/C(C)=N/NC(=O)c2cccs2)c(OC)cc1Cl — lower, -14.4%
- COc1ccc(NC(=O)C/C(C)=N/NC(=O)c2ccncc2)c([N+](=O)[O-])c1 — lower, -59.8%
- COc1ccc(NC(=O)C/C(C)=N/NC(=O)c2ccco2)c([N+](=O)[O-])c1 — lower, -33.9%
- COc1ccc(NC(=O)C/C(C)=N/NC(=O)c2cccs2)c([N+](=O)[O-])c1 — lower, -54.4%
- Cc1ccccc1CN(C)CC(=O)NC(C)CCc1ccccc1 (stereo not drawn) — lower, -17.2%
- O=C(CSc1nnc(-c2ccccc2)n1C1CCCCC1)N1CCCC1 — lower, -6.76%
- CCC1(C)Cc2c(sc3nc(SC)nc(N)c23)CO1 (stereo not drawn) — lower, -7.82%
- O=C1NC(Cc2ccccc2)c2nc3ccccc3c(=O)n2-c2cc(Cl)ccc21 (stereo not drawn) — higher, 11.4%
- CCCCn1c(N)c(N(CCC(C)C)C(=O)C2=NN(c3cc(C)ccc3C)C(=O)CC2)c(=O)[nH]c1=O — higher, -1.89%
